{"source": "paper PMC7862700", "about": "“An all-to-all approach to the identification of sequence-specific readers for epigenetic DNA modifications on cytosine”", "assay_in_all_cases": "DAPPL (digital affinity profiling via proximity ligation, sequencing); 10 mM Tris-HCl pH 7.5, 50 mM NaCl, 1 mM DTT, 4% glycerol, room temperature, 30 min; GST-TFs on glutathione beads, 16-mer random dsDNA library, 0.1% formaldehyde crosslink after washing; high values mean tight binding", "details_in_all_cases": "protein: recombinant; tags: N-terminal GST; dsDNA, one strand shown", "key": {"[1]": {"target": "T1, FLI1 (Homo sapiens, UniProt Q01543 1-452)", "T1 sequence": "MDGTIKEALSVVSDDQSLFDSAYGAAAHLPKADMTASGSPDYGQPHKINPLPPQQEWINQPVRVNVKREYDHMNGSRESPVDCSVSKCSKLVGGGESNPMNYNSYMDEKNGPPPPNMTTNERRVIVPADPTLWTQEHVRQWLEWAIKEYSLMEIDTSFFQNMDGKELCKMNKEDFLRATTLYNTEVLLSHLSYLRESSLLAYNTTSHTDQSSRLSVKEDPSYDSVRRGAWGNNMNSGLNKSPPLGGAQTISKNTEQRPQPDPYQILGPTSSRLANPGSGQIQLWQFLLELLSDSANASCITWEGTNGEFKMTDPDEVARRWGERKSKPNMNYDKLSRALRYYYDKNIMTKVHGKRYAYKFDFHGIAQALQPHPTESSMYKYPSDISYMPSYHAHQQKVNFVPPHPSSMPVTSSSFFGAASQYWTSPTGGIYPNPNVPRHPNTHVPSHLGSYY", "how_it_was_run": "(§1)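 Pools were built from human transcription factors expressed in yeast as GST fusions, captured on glutathione beads and DNA-barcoded, along with a tag-only sample. Incubation with 200 nmole of a 16-mer random double-stranded DNA library lasted 30 min at room temperature in Tris/NaCl/DTT/glycerol buffer, and was followed by washing, 0.1% formaldehyde crosslinking, proximity ligation, PCR amplification and Illumina NextSeq500 sequencing. Binding signal is the quotient of each hexamer's read frequency for a factor and its frequency for the tag-only sample.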"}, "[2]": {"target": "T2, ELK1 (Homo sapiens, UniProt P19419 1-428)", "T2 sequence": "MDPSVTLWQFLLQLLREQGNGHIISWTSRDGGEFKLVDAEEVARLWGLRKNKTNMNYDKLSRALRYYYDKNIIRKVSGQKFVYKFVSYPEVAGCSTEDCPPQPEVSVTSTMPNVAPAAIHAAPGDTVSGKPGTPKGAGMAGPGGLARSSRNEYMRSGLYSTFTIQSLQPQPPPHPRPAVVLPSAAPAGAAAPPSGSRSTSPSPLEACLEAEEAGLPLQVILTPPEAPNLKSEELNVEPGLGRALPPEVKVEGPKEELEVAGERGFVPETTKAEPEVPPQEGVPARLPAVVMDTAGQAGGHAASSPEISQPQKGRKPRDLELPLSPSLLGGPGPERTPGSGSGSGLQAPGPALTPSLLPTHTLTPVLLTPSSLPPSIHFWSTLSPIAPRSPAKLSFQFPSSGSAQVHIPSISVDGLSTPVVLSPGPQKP", "how_it_was_run": "as §1"}, "[3]": {"target": "T3, GABPA (Homo sapiens, UniProt Q06546 1-454)", "T3 sequence": "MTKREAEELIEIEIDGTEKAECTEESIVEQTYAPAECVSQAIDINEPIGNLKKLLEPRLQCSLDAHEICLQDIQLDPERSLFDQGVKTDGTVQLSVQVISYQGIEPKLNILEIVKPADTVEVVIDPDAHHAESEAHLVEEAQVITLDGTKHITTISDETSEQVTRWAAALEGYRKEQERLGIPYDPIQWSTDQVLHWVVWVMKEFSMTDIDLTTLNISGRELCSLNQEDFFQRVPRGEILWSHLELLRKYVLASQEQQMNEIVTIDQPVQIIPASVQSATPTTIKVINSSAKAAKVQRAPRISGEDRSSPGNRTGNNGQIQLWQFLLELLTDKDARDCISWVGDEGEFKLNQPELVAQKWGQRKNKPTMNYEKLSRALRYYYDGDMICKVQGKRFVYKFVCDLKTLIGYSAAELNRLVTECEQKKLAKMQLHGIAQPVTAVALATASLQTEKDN", "how_it_was_run": "as §1"}, "[4]": {"target": "T4, ERG (Homo sapiens, UniProt P11308 1-479)", "T4 sequence": "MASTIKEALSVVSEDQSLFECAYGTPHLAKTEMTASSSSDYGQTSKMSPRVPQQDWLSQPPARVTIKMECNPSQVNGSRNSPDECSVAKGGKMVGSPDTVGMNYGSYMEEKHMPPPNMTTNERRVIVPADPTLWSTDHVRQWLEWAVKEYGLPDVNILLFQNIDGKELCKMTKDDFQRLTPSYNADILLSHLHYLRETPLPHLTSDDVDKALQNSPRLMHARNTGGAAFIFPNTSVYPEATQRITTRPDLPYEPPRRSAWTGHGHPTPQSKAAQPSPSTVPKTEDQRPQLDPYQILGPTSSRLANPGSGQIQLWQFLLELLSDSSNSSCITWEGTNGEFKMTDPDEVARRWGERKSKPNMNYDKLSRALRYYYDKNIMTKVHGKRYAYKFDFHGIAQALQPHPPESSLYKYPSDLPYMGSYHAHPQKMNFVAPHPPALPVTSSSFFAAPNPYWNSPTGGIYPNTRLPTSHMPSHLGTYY", "how_it_was_run": "as §1"}, "[5]": {"target": "ELF1 (Homo sapiens, UniProt P32519 1-619)", "sequence (P32519 whole entry)": "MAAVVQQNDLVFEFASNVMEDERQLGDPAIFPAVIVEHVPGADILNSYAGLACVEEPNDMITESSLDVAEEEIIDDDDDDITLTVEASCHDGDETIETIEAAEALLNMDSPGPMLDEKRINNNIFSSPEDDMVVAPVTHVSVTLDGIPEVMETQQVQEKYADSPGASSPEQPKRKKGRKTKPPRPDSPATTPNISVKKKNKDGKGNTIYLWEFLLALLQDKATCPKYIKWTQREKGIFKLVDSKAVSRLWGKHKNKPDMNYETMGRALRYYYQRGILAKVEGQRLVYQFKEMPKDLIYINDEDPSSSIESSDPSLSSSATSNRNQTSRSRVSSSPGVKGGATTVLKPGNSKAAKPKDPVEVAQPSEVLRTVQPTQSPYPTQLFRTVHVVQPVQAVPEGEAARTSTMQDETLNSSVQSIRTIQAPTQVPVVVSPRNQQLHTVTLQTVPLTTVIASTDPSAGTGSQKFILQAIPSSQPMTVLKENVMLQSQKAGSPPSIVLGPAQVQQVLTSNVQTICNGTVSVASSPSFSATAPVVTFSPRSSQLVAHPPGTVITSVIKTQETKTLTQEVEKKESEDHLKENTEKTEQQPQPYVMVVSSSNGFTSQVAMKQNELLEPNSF", "how_it_was_run": "as §1"}, "[6]": {"target": "T5, EHF (Homo sapiens, UniProt Q9NZC4 1-300)", "T5 sequence": "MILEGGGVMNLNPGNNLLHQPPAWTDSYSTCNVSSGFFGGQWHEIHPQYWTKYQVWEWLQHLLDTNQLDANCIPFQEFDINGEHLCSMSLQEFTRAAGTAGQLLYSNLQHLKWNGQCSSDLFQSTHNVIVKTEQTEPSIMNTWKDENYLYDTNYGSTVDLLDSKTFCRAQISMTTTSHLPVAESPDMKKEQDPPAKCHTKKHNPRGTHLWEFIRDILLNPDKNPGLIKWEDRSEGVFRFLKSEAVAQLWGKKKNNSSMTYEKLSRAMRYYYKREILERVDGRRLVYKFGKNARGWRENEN", "how_it_was_run": "as §1"}, "[7]": {"target": "SPI1 (Homo sapiens, UniProt P17947 1-270)", "how_it_was_run": "as §1"}, "[8]": {"target": "SPIB (Homo sapiens, UniProt Q01892 1-262)", "sequence (Q01892 whole entry)": "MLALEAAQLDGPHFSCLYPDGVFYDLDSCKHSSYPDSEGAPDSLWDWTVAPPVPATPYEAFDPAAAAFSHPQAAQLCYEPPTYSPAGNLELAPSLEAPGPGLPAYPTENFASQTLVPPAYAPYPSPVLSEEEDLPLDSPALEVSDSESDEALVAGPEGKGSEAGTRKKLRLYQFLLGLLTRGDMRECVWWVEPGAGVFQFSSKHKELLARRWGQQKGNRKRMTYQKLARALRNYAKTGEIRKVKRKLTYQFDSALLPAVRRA", "how_it_was_run": "as §1"}, "[9]": {"target": "T6, ELK3 (Homo sapiens, UniProt P41970 1-407)", "T6 sequence": "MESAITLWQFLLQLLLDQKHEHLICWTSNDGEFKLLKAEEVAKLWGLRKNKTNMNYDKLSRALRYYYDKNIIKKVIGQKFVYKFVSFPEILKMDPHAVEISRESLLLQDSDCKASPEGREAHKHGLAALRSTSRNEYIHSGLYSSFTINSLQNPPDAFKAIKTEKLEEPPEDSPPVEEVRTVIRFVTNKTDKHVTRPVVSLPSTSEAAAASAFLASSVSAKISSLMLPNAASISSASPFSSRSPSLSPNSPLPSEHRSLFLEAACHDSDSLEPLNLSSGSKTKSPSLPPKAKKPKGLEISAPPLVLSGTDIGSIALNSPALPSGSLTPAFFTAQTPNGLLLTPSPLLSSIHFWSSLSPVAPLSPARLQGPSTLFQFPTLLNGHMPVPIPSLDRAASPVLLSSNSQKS", "how_it_was_run": "as §1"}}}
{"sequence": "CAATAC", "values": [{"measurement": "binding signal", "setting": "[1]", "value": "1.25 fold enrichment (6-mer frequency, TF over GST control)"}, {"measurement": "binding signal", "setting": "[2]", "value": "1.29 fold enrichment (6-mer frequency, TF over GST control)"}, {"measurement": "binding signal", "setting": "[3]", "value": "1.23 fold enrichment (6-mer frequency, TF over GST control)"}, {"measurement": "binding signal", "setting": "[4]", "value": "1.23 fold enrichment (6-mer frequency, TF over GST control)"}, {"measurement": "binding signal", "setting": "[5]", "value": "1.24 fold enrichment (6-mer frequency, TF over GST control)"}, {"measurement": "binding signal", "setting": "[6]", "value": "1.2 fold enrichment (6-mer frequency, TF over GST control)"}, {"measurement": "binding signal", "setting": "[7]", "value": "1.25 fold enrichment (6-mer frequency, TF over GST control)"}, {"measurement": "binding signal", "setting": "[8]", "value": "1.17 fold enrichment (6-mer frequency, TF over GST control)"}, {"measurement": "binding signal", "setting": "[9]", "value": "1.28 fold enrichment (6-mer frequency, TF over GST control)"}]}
